{"source": "the supplement of paper PMC8728848", "binders": {"B1": {"name": "TIM-1 (Mus musculus), AAL35774 (protein)", "chain": "MNQIQVFISGLILLLPGAVDSYVEVKGVVGHPVTLPCTYSTYRGITTTCWGRGQCPSSACQNTLIWTNGHRVTYQKSSRYNLKGHISEGDVSLTIENSVESDSGLYCCRVEIPGWFNDQKVTFSLQVKPEIPTRPPTRPTTTRPTATGRPTTISTRSTHVPTSIRVSTSTPPTSTHTWTHKPEPTTFCPHETTAEVTGIPSHTPTDWNGTVTSSGDTWSNHTEAIPPGKPQKNPTKGFYVGICIAALLLLLLVSTVAITRYILMKRKSASLSVVAFRVSKIEALQNAAVVHSRAEDNIYIVEDRP"}, "B2": {"name": "PMA (Polygonatum multiflorum) (protein)", "chain": "LLTTTLFVFISSTRSLASTNVLYSDVGNAILNAKESLIYGDYRLDMQSDCNLVLYNKAAPYWASGTRWSWGGNCHLNLQSNGELVMYAYLGRTRIAIWRSGIISATGSYALVLKYDGALHVHGPSLWSTNATGPTTPTTASWSIDSTLWSGDVATIGPTIANGDYKLELLDTCNLTLSNTKTGQVLWYTNTTDWVHDCYVNIEGNGELKIKYLGGATLWSNKVGAGYTNNYVLGLRPDGKLDTYNAPIWSPTIGPGVHVAPAVYNASSNAVAAEGNGEKIAMVTGRAKNST"}}, "test_in_all_cases": "glycan array binding signal (z-score within array); higher = stronger binding", "settings_in_all_cases": "glycan notation: IUPAC condensed, linker removed", "key": {"[1]": {"target": "Fuc(a1-2)[GalNAc(a1-3)]Gal(b1-4)GlcNAc", "in_short": "(§1)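 From the Consortium for Functional Glycomics database, 3228 arrays were curated, keeping only those whose protein sequence was available. Binding is given as a within-array Z-score averaged across arrays sharing a protein sequence and across linkers. Negative Z-scores can be read as non-binding.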"}, "[2]": {"target": "Gal(a1-3)Gal(b1-3)Glc", "in_short": "as §1"}, "[3]": {"target": "Gal(a1-3)Gal(b1-4)[Fuc(a1-3)]GlcNAc", "in_short": "as §1"}, "[4]": {"target": "Gal(a1-4)Gal(b1-4)Gal", "in_short": "as §1"}, "[5]": {"target": "Gal3S(b1-3)GlcNAc", "in_short": "as §1"}, "[6]": {"target": "Gal6S(b1-4)Glc", "in_short": "as §1"}, "[7]": {"target": "GlcA(b1-3)Gal", "in_short": "as §1"}, "[8]": {"target": "GlcA(b1-6)Gal", "in_short": "as §1"}, "[9]": {"target": "GlcNAc(b1-3)[GlcNAc(b1-6)]GlcNAc", "in_short": "as §1"}, "[10]": {"target": "GlcNAc(b1-4)GlcNAc(b1-4)GlcNAc(b1-4)GlcNAc(b1-4)GlcNAc", "in_short": "as §1"}, "[11]": {"target": "Neu5Ac(a2-3)Gal(b1-4)[Fuc(a1-3)]GlcNAc", "in_short": "as §1"}, "[12]": {"target": "Neu5Ac(a2-3)Gal(b1-4)[Fuc(a1-3)]GlcNAc(b1-3)Gal", "in_short": "as §1"}, "[13]": {"target": "Neu5Ac(a2-3)GalNAc(b1-4)GlcNAc", "in_short": "as §1"}, "[14]": {"target": "Neu5Ac(a2-3)[GalNAc(b1-4)]Gal(b1-4)Glc", "in_short": "as §1"}, "[15]": {"target": "Neu5Ac(a2-3)[Neu5Ac(a2-6)]GalNAc", "in_short": "as §1"}, "[16]": {"target": "Neu5Ac(a2-6)Gal(b1-4)GlcNAc(b1-3)Gal(b1-4)[Fuc(a1-3)]GlcNAc(b1-3)Gal(b1-4)[Fuc(a1-3)]GlcNAc", "in_short": "as §1"}, "[17]": {"target": "Neu5Ac(a2-6)GalNAc", "in_short": "as §1"}, "[18]": {"target": "Fuc(a1-2)[GalNAc(a1-3)]Gal(b1-4)Glc", "in_short": "as §1"}, "[19]": {"target": "Fuc(a1-2)[GalNAc(a1-3)]Gal(b1-4)[Fuc(a1-3)]GlcNAc", "in_short": "as §1"}, "[20]": {"target": "Gal(a1-4)Gal(b1-4)Glc", "in_short": "as §1"}, "[21]": {"target": "Gal(b1-3)Gal", "in_short": "as §1"}, "[22]": {"target": "Gal(b1-4)GlcNAc", "in_short": "as §1"}, "[23]": {"target": "Gal(b1-4)GlcNAc(b1-2)Man(a1-3)[Gal(b1-4)GlcNAc(b1-2)Man(a1-6)]Man(b1-4)GlcNAc(b1-4)GlcNAc", "in_short": "as §1"}, "[24]": {"target": "GalNAc(a1-3)Gal", "in_short": "as §1"}, "[25]": {"target": "GalNAc(b1-4)GlcNAc", "in_short": "as §1"}, "[26]": {"target": "GlcNAc(b1-2)Man(a1-3)[GlcNAc(b1-2)Man(a1-6)]Man(b1-4)GlcNAc(b1-4)GlcNAc", "in_short": "as §1"}, "[27]": {"target": "GlcNAc(b1-3)Gal", "in_short": "as §1"}, "[28]": {"target": "GlcNAc(b1-6)Gal(b1-4)GlcNAc", "in_short": "as §1"}, "[29]": {"target": "Man(a1-2)Man(a1-2)Man(a1-6)[Man(a1-3)]Man", "in_short": "as §1"}, "[30]": {"target": "Man(a1-2)Man(a1-3)[Man(a1-2)Man(a1-6)]Man", "in_short": "as §1"}, "[31]": {"target": "Man(a1-3)[Man(a1-6)]Man(a1-6)[Man(a1-3)]Man(b1-4)GlcNAc(b1-4)GlcNAc", "in_short": "as §1"}, "[32]": {"target": "Neu5Ac(a2-3)Gal(b1-3)[Neu5Ac(a2-3)Gal(b1-4)]GlcNAc", "in_short": "as §1"}, "[33]": {"target": "Neu5Ac(a2-3)Gal(b1-4)Glc", "in_short": "as §1"}, "[34]": {"target": "Neu5Ac(a2-6)Gal(b1-4)Glc", "in_short": "as §1"}, "[35]": {"target": "Neu5Ac(a2-8)Neu5Ac(a2-8)Neu5Ac(a2-8)Neu5Ac(a2-3)[GalNAc(b1-4)]Gal(b1-4)Glc", "in_short": "as §1"}}, "note": "Many of the other results were omitted from the sample, so the strongest signals are more common in it than they were."}
{"binder": "B1", "values": [{"measurement": "glycan array binding signal (z-score)", "setting": "[1]", "value": -0.268}, {"measurement": "glycan array binding signal (z-score)", "setting": "[2]", "value": -0.335}, {"measurement": "glycan array binding signal (z-score)", "setting": "[3]", "value": 2.6}, {"measurement": "glycan array binding signal (z-score)", "setting": "[4]", "value": 1.46}, {"measurement": "glycan array binding signal (z-score)", "setting": "[5]", "value": -0.247}, {"measurement": "glycan array binding signal (z-score)", "setting": "[6]", "value": -0.128}, {"measurement": "glycan array binding signal (z-score)", "setting": "[7]", "value": 2.46}, {"measurement": "glycan array binding signal (z-score)", "setting": "[8]", "value": 2.12}, {"measurement": "glycan array binding signal (z-score)", "setting": "[9]", "value": -0.61}, {"measurement": "glycan array binding signal (z-score)", "setting": "[10]", "value": 1.29}, {"measurement": "glycan array binding signal (z-score)", "setting": "[11]", "value": -0.451}, {"measurement": "glycan array binding signal (z-score)", "setting": "[12]", "value": -0.414}, {"measurement": "glycan array binding signal (z-score)", "setting": "[13]", "value": -0.411}, {"measurement": "glycan array binding signal (z-score)", "setting": "[14]", "value": -0.433}, {"measurement": "glycan array binding signal (z-score)", "setting": "[15]", "value": 0.386}, {"measurement": "glycan array binding signal (z-score)", "setting": "[16]", "value": -0.125}, {"measurement": "glycan array binding signal (z-score)", "setting": "[17]", "value": -0.529}]}
{"binder": "B2", "values": [{"measurement": "glycan array binding signal (z-score)", "setting": "[18]", "value": -0.249}, {"measurement": "glycan array binding signal (z-score)", "setting": "[19]", "value": -0.236}, {"measurement": "glycan array binding signal (z-score)", "setting": "[20]", "value": -0.244}, {"measurement": "glycan array binding signal (z-score)", "setting": "[21]", "value": -0.195}, {"measurement": "glycan array binding signal (z-score)", "setting": "[22]", "value": -0.068}, {"measurement": "glycan array binding signal (z-score)", "setting": "[23]", "value": 7.37}, {"measurement": "glycan array binding signal (z-score)", "setting": "[24]", "value": -0.253}, {"measurement": "glycan array binding signal (z-score)", "setting": "[25]", "value": -0.246}, {"measurement": "glycan array binding signal (z-score)", "setting": "[26]", "value": 5.03}, {"measurement": "glycan array binding signal (z-score)", "setting": "[27]", "value": -0.263}, {"measurement": "glycan array binding signal (z-score)", "setting": "[28]", "value": -0.255}, {"measurement": "glycan array binding signal (z-score)", "setting": "[29]", "value": 5.65}, {"measurement": "glycan array binding signal (z-score)", "setting": "[30]", "value": 4.98}, {"measurement": "glycan array binding signal (z-score)", "setting": "[31]", "value": 2.16}, {"measurement": "glycan array binding signal (z-score)", "setting": "[32]", "value": -0.191}, {"measurement": "glycan array binding signal (z-score)", "setting": "[33]", "value": -0.233}, {"measurement": "glycan array binding signal (z-score)", "setting": "[34]", "value": -0.255}, {"measurement": "glycan array binding signal (z-score)", "setting": "[35]", "value": -0.245}]}
